Data published in PubChem BioAssay.
Calls of active or inactive are those of the source. Unless noted, the rule behind the calls is not given here.

Columns and labels:
[1] = tested on: Wnt5a (protein binding on small-molecule microarray); experiment: small molecules binding Wnt5a protein – biophysical, small-molecule microarray, 635/667 nm fluorescence, primary screen (AID 1142); details: 635 nm fluorescence, higher = more signal;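 note: fluorescence read at 667 nm with signal to noise per printed feature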
[2] = ATP-based viability of Huh7 replicon cells – cell-based, CellTiter-Glo luminescence, basal, 48 h, cytotoxicity control for HCV replication inhibitor project, primary screen (AID 1143); details: higher = more signal, called active from +8 up or from −8 down;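 note: Huh7 hepatoma cells carrying a hepatitis C replication reporter with no stimulus; test concentration not given here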
[3] = Pseudomonas biofilm growth suppression – PAO1 strain, BacTiter-Glo luminescence, LB-PBS, primary screen (AID 1144); details: P. aeruginosa PAO1 biofilm, 12 h, higher = more signal
[4] = basal CRE-LacZ reporter activity in PC12 – cell-based, unstimulated, primary screen (AID 1145); details: no forskolin, luminescence, 4.5 h, higher = more signal, called active from +8 up or from −8 down
[5] = forskolin-driven CRE-LacZ activity in PC12 – cell-based, CRE-LacZ reporter, forskolin-stimulated, primary screen (AID 1146); details: luminescence, 4.5 h, higher = more signal, called active from +8 up or from −8 down;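 note: PC12 cells with 6xCRE LacZ reporter stimulated by forskolin 10 µM; beta-galactosidase reporter signal reflecting CREB driven transcription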
[6] = biological target: Streptavidin (Streptomyces avidinii) (UniProt P22629); experiment: compounds binding control protein streptavidin – biophysical, small-molecule microarray, 635/667 nm fluorescence, artefact control for SMM compound annotation, primary screen (AID 1147); details: higher = more signal;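 note: signal reflects streptavidin binding to arrayed compounds as a control protein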
Streptavidin (Streptomyces avidinii), sequence (P22629 whole entry, looked up): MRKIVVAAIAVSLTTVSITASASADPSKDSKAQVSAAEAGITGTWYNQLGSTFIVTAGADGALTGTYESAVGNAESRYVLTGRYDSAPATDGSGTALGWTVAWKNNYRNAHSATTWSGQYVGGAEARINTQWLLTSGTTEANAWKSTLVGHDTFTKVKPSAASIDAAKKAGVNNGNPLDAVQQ

[7] = probe aInhba binding on compound microarray – biochemical, small-molecule microarray, 635/667 nm fluorescence, primary screen (AID 1148); details: higher = more signal;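 note: score merges 667nm spot fluorescence with signal-to-noise for antibody binding to printed compounds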
Torsin-1A (Homo sapiens) [8] = biological target: Torsin-1A (Homo sapiens) (UniProt O14656); experiment: TOR1A wild-type binding on microarray – cell lysate, small-molecule microarray, lysate, 635/667 nm, primary screen (AID 1149); details: COS7 hTOR1A-WT lysate, 635 nm fluorescence, higher = more signal
Torsin-1A (Homo sapiens), sequence (O14656 whole entry, looked up): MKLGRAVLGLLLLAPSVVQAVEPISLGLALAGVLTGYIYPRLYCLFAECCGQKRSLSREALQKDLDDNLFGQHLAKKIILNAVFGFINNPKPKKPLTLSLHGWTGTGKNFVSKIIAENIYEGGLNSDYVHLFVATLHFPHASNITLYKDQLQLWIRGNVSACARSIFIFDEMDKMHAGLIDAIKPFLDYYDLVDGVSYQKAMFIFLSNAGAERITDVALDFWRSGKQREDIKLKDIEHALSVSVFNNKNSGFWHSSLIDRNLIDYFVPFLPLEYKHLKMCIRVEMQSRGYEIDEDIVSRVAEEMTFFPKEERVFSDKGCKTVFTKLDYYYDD

Torsin-1A (Homo sapiens) [9] = biological target: Torsin-1A (Homo sapiens) (UniProt O14656); experiment: torsin A mutant lysate binding on microarrays – cell lysate, small-molecule microarray, COS7 lysate, 635/667 nm fluorescence, primary screen (AID 1150); details: COS7 hTOR1A mutant lysate, 635 nm fluorescence, higher = more signal;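 note: score pools 667 nm emission and signal to noise measuring lysate protein binding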
[10] = tested on: Sonic hedgehog protein (Shh); experiment: Sonic hedgehog microarray binding compounds – biochemical, small-molecule microarray, 635/667 nm fluorescence, primary screen (AID 1151); details: 635 nm fluorescence, higher = more signal;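 note: Shh protein binding to compounds spotted on small-molecule microarray slides; score combines spot fluorescence intensity with signal-to-noise across triplicate slides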
[11] = optical density shifts of acrAB sulA E. coli – strain DRC41, OD650, 48 h, E. coli filamentation inducer project, primary screen (AID 1152); details: higher = more signal, called active from +8 up or from −8 down;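 note: E. coli MC1000 strain DRC41 lacking acrAB efflux pump and sulA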
[12] = probe aLefty1 binding on compound microarray – biochemical, small-molecule microarray, 635/667 nm fluorescence, primary screen (AID 1153); details: higher = more signal;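 note: score merges spot fluorescence with signal-to-noise ratio from the scanned slide images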
[13] = plasmodial surface anion channel blockers, osmotic lysis – cell-based, P. falciparum Indochina, OD700, 1 h, primary screen (AID 1154); details: P. falciparum Indochina infected RBC osmotic lysis, higher = more signal, called active from +8 up or from −8 down
[14] = plasmodial surface anion channel blockers, osmotic lysis – cell-based, P. falciparum Indochina, OD700, 2 h, primary screen (AID 1155);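 note: lysis reports solute entry through the parasite surface anion channel PSAC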; details: P. falciparum Indochina infected erythrocytes, higher = more signal, called active from +8 up or from −8 down
[15] = changes in parasitized red cell lysis, either direction – P. falciparum Indochina, OD700, 3 h, PSAC antagonist project, primary screen (AID 1156); details: P. falciparum-infected erythrocytes, osmotic lysis, higher = more signal, called active from +8 up or from −8 down
[16] = plasmodial surface anion channel blockers, osmotic lysis – cell-based, P. falciparum Indochina, OD700, 18 h, primary screen (AID 1157); details: P. falciparum Indochina infected erythrocytes, osmotic lysis OD700, 18 h; higher = more signal, called active from +8 up or from −8 down
[17] = S6 kinase pathway phospho-S6 level changes – cell-based, A549, cytoblot, luminescence, serum-stimulated, primary screen (AID 1158); details: 5 h, higher = more signal;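 note: serum-stimulated A549 lung adenocarcinoma cells; signal is phosphorylated S6 detected by cytoblot immunostaining with HRP secondary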
[18] = biological target: NADPH oxidase 2 (Homo sapiens) (UniProt P04839); experiment: compounds shifting NOX2 Amplex Red fluorescence – cell-based, HEK293-NOX2, PMA-stimulated, NOX inhibitor project, primary screen (AID 1159); details: 45 min, higher = more signal, called active from +8 up or from −8 down; note: test concentration not given here
NADPH oxidase 2 (Homo sapiens), sequence (P04839 whole entry, looked up): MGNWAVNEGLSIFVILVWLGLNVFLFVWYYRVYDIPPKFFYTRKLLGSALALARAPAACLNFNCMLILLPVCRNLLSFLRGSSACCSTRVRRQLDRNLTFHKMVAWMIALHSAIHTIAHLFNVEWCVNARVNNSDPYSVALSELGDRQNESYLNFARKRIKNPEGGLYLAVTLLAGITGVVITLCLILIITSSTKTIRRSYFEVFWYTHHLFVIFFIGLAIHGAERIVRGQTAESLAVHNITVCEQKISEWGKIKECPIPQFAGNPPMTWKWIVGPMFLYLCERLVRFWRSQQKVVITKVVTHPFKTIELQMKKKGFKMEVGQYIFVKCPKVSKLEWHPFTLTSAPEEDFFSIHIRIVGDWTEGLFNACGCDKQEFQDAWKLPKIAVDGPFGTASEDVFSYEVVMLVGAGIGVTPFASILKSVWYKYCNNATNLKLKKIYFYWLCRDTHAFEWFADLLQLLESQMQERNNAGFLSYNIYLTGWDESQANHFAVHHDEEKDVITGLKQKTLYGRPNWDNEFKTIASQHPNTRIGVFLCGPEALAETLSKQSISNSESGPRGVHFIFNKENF

[19] = biological target: NADPH oxidase 4 (Homo sapiens) (UniProt Q9NPH5); experiment: compounds shifting NOX4 Amplex Red fluorescence – cell-based, HEK293-NOX4, tetracycline-induced, NOX inhibitor project, primary screen (AID 1160); details: HEK293-NOX4, Amplex Red H2O2 fluorescence, 45 min; higher = more signal, called active from +8 up or from −8 down
NADPH oxidase 4 (Homo sapiens), sequence (Q9NPH5 whole entry, looked up): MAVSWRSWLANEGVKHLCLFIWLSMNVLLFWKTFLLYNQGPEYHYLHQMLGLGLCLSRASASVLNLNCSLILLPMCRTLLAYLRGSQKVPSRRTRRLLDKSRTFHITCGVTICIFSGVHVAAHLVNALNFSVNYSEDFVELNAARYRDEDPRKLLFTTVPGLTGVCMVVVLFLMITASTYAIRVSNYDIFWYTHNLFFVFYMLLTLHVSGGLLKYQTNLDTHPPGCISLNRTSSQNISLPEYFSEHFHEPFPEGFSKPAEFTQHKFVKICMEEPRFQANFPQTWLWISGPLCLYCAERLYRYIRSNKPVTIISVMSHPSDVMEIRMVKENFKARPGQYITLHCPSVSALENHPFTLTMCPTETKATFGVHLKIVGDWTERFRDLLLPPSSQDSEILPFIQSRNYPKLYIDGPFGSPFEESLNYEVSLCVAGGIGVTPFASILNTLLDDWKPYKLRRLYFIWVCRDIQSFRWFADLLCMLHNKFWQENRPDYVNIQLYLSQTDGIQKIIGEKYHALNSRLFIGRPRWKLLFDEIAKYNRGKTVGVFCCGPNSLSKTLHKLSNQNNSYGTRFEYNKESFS

[20] = biological target: NADPH oxidase 5 (Homo sapiens) (UniProt Q96PH1); experiment: compounds shifting NOX5 Amplex Red fluorescence – cell-based, HEK293-NOX5, NOX inhibitor project, primary screen (AID 1161); details: HEK293-NOX5, ionomycin, 45 min, higher = more signal
NADPH oxidase 5 (Homo sapiens), sequence (Q96PH1 whole entry, looked up): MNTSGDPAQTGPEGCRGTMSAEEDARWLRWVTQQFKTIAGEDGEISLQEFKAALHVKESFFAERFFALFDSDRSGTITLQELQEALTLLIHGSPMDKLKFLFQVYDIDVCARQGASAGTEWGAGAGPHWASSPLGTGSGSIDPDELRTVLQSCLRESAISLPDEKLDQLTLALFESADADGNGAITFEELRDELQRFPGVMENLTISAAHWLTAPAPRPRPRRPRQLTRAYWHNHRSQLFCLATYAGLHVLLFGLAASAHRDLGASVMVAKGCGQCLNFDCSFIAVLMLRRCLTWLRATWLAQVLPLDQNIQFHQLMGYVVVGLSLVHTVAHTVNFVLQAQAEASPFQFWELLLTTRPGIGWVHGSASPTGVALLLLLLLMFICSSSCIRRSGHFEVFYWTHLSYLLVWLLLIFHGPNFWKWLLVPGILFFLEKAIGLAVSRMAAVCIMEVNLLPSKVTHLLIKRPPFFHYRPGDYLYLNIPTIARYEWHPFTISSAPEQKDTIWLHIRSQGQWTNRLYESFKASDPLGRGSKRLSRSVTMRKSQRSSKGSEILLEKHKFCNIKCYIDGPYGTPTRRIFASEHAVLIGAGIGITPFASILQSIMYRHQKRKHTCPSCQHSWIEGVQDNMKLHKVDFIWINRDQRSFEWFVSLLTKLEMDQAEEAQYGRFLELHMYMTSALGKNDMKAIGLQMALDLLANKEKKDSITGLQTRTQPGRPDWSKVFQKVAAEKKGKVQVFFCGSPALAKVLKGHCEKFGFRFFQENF

| SMILES | composite z-score [1] | z-score [2] | z-score [3] | z-score [4] | z-score [5] | composite z-score [6] | composite z-score [7] | composite z-score (Torsin-1A (Homo sapiens) [8]) | composite z-score (Torsin-1A (Homo sapiens) [9]) | composite z-score [10] | z-score [11] | composite z-score [12] | z-score [13] | z-score [14] | z-score [15] | z-score [16] | z-score [17] | z-score [18] | z-score [19] | z-score [20] |
| --- | --- | --- | --- | --- | --- | --- | --- | --- | --- | --- | --- | --- | --- | --- | --- | --- | --- | --- | --- | --- |
| COC(=O)[C@H](Cc1ccc(O)cc1)N[C@@H](/C=C/C1CC1)[C@H](O)Cc1ccccc1 | -0.377 | -0.794 (inactive) | 0.814 (inactive) | 7.92 (inactive) | 1.6 (inactive) | -0.295 | -0.153 | -0.474 | 0.0615 | -0.142 | -0.571 (inactive) | -0.275 | 0.963 (inactive) | 0.496 (inactive) | 0.098 (inactive) | -0.0396 (inactive) | -0.557 | 0.0285 (inactive) | 0.516 (inactive) | -0.929 |
| CC(C)OC(=O)CC(=O)CC(O)c1cccc([N+](=O)[O-])c1 (stereo not given) | 0.457 | -3.92 (inactive) | -2.34 (inactive) | -0.676 (inactive) | -0.185 (inactive) | 1.14 | -0.0221 | -0.324 | 2.75 | -0.352 | 1.27 (inactive) | 0.318 | 3.27 (inactive) | 0.79 (inactive) | -1.39 (inactive) | -0.295 (inactive) | 2.1 | -0.068 (inactive) | 0.147 (inactive) | 0.435 |
| C[C@@H]1ON(c2ccccc2)[C@H](c2ccccc2)[C@H]1C(=O)O | -0.0071 | 0.343 (inactive) | -0.525 (inactive) | 0.308 (inactive) | 0.411 (inactive) | 0.0265 | 0.134 | 0.404 | -0.115 | 1.01 | -0.0929 (inactive) | 0.106 | 0.348 (inactive) | -0.299 (inactive) | -0.142 (inactive) | -0.136 (inactive) | 0.0366 | -0.436 (inactive) | 0.24 (inactive) | 0.46 |
| COCCCN1C(=O)[C@@]2(c3ccc([N+](=O)[O-])cc3)CC(=O)N(CC34CC5CC(CC(C5)C3)C4)[C@@H]2c2ccc(CO)cc21 | -0.15 | -0.636 (inactive) | -0.453 (inactive) | -1.32 (inactive) | -0.556 (inactive) | 0.135 | -0.138 | -0.323 | -0.0458 | 0.791 | 0.172 (inactive) | -0.298 | -0.409 (inactive) | 0.28 (inactive) | 1.48 (inactive) | 0.0583 (inactive) | 0.261 | 0.307 (inactive) | 0.183 (inactive) | 0.482 |
| COc1ccc([Si](C)(C)[C@H]2[C@H](CC(=O)N3Cc4ccccc4C[C@H]3CO)O[C@@]3(C(=O)N(C)c4c(Br)cc(C)cc43)[C@@H]2C)cc1 | 0.144 | -7.74 (inactive) | -0.324 (inactive) | 7.68 (inactive) | -1.29 (inactive) | 0.298 | -0.0087 | 0.573 | 0.435 | 2.11 | -1.05 (inactive) | 0.297 | 9.31 (active) | 2.16 (inactive) | 1.31 (inactive) | 1.68 (inactive) | 0.0914 | 0.0544 (inactive) | 0.794 (inactive) | 0.136 |
| C=CCC(OC(C)=O)[C@@H]1[C@@H](N(Cc2cccc3ccccc23)C(=O)Cc2ccc(OC)cc2)c2cc(OCCCO)ccc2N1C(=O)Cc1ccc2ccccc2c1 (stereo not given in full) | -0.0841 | -1.91 (inactive) | 0.255 (inactive) | -0.854 (inactive) | 1.38 (inactive) | 0.175 | -0.181 | -0.254 | -0.41 | 0.0227 | -0.504 (inactive) | 0.285 | 2.18 (inactive) | 0.0026 (inactive) | 1.42 (inactive) | -0.0843 (inactive) | 0.909 | -2.23 (inactive) | -0.887 (inactive) | -1.91 |
| O=C1NC(=O)C2C1C=CC(C(O)c1ccc(B(O)O)cc1)N2Nc1ccc(Cl)cc1Cl (stereo not given) | -0.0744 | -0.245 (inactive) | -0.661 (inactive) | -0.515 (inactive) | 0.763 (inactive) | 1.09 | 0.0074 | -1.22 | -0.147 | -0.589 | -2.48 (inactive) | 0.199 | 1.8 (inactive) | 0.917 (inactive) | -0.577 (inactive) | 0.654 (inactive) | -1.07 | -2.66 (inactive) | -5.04 (inactive) | -6.42 |
| C=C(CCCC)C(=O)CC[C@H](OC(=O)c1ccccc1-c1ccccc1C(=O)O)c1ccc(OCCO)cc1 | 0.475 | -1.19 (inactive) | -1.5 (inactive) | -0.35 (inactive) | 2.12 (inactive) | -0.092 | 0.0614 | 0.374 | 0.204 | 1.91 | 0.418 (inactive) | -0.199 | 12.3 (active) | 1.38 (inactive) | 1.49 (inactive) | 0.847 (inactive) | -0.265 | 0.135 (inactive) | -0.406 (inactive) | -1.59 |
| CCOC(=O)C1=C[C@@H](C(C)(C)C)N(S(=O)(=O)c2ccc(C)cc2)[C@H]1c1ccc(C#N)cc1 | 0.327 | -3.61 (inactive) | 0.261 (inactive) | -0.228 (inactive) | 0.624 (inactive) | 0.948 | 0.0785 | 0.855 | 1.57 | -0.264 | -1.02 (inactive) | 0.337 | 3.01 (inactive) | 1.33 (inactive) | -0.217 (inactive) | 0.905 (inactive) | -0.561 | -0.642 (inactive) | -0.508 (inactive) | 1.11 |
